Measured values from PubChem BioAssay (EPA / NIEHS).
A structure can be active in one record and inactive in another. Calls of active or inactive are those of the source. The calls were made as follows: active = hit-call score of the fitted dose curve at least 0.9, where 1 is the maximum; inactive = score below 0.9.

Key:
[1] = ATG_CRE_CIS: Attagene CIS-FACTORIAL HepG2 Assay for human cAMP Responsive Element (CRE) binding protein 3 (AID 2282926); details: HepG2 CRE cis-reporter, Attagene multiplexed mRNA; actives raise or lower the signal
Summary of the method: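 Cells carrying cis-regulated reporter constructs respond through their own endogenous factors. After 24 h treatment, RNA is reverse-transcribed, amplified, labelled and sized by capillary electrophoresis; up- and down-regulation are both scored against vehicle.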

[2] = biological target: CCAAT/enhancer-binding protein beta (Homo sapiens) (UniProt P17676); assay: ATG_C_EBP_CIS: Attagene CIS-FACTORIAL HepG2 Assay for human CCAAT/Enhancer Binding Protein (C/EBP) beta (AID 2282927); details: HepG2 Attagene cis-factorial transcription factor reporter; actives raise or lower the signal
Summary of the method: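 HepG2, transient MRTU transfection, 24 h treatment. RT-PCR plus CE fluorescence; DMSO negative control, bidirectional fit.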

[3] = ATG_DR4_LXR_CIS: Attagene CIS-FACTORIAL HepG2 Assay for human Liver X Receptor (LXR), DR4 submotif (AID 2282929); details: HepG2 Attagene DR4 cis-reporter, mRNA transcription; actives raise or lower the signal
Summary of the method: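 Endogenous factor activity at a DR4 cis-element is read as reporter mRNA in transiently transfected HepG2 cells. Exposure lasts 24 h; transcripts are amplified, fluorescently labelled and sized by capillary electrophoresis, with DMSO as baseline.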

[4] = biological target: Aryl hydrocarbon receptor (Homo sapiens) (UniProt P35869); assay: ATG_Ahr_CIS: Attagene CIS-FACTORIAL HepG2 Assay for human Aryl Hydrocarbon Receptor (Ahr) (AID 2282930); details: HepG2 AhR cis-factorial reporter transcription; actives raise or lower the signal
Summary of the method: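 Endogenous factor activity is tracked through cis-promoter reporter units transfected into HepG2 cells. Transcript levels at 24 h are read by fluorescent RT-PCR and capillary electrophoresis, with activity in either direction scored relative to DMSO.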

[5] = ATG_AP_1_CIS: Attagene CIS-FACTORIAL HepG2 Assay for human Activator Protein 1 (AP-1) (AID 2282931); details: HepG2 Attagene cis-factorial AP-1 reporter mRNA; actives raise or lower the signal
Summary of the method: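 Fluorescence of labelled PCR fragments separated by capillary electrophoresis gives reporter mRNA levels. HepG2 with transfected cis-regulated reporter units, 24 h exposure; DMSO serves as baseline for bidirectional curve fits.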

[6] = ATG_AP_2_CIS: Attagene CIS-FACTORIAL HepG2 Assay for human Activator Protein 2 (AP-2) (AID 2282932); details: HepG2 AP-2 cis-reporter, Attagene transcription factor profiling; actives raise or lower the signal
Summary of the method: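 Read-out: fluorescent reporter mRNA via RT-PCR and capillary electrophoresis, 24 h post-dose in transiently transfected HepG2. Endogenous factors drive cis-promoter reporters; gain or loss of signal fitted bidirectionally against DMSO.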

[7] = ATG_BRE_CIS: Attagene CIS-FACTORIAL HepG2 Assay for human Bone Morphogenetic Protein (BMP) Response Element (BRE) (AID 2282933); details: HepG2 BMP response element reporter, Attagene transcription factor profiling; actives raise or lower the signal
Summary of the method: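 HepG2 cells transiently transfected with CIS reporter units (endogenous TF activity, BMP response element), dosed 24 h. Reporter mRNA quantified by RT-PCR, fluorescent labelling and capillary electrophoresis; bidirectional fit vs DMSO baseline.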

[8] = biological target: Retinoic acid receptor alpha (Homo sapiens) (UniProt P10276); assay: ATG_DR5_RAR_CIS: Attagene CIS-FACTORIAL HepG2 Assay for human Retinoic Acid Receptor Alpha (RARE), DR5 submotif (AID 2282934); details: HepG2 Attagene cis-factorial RARE DR5 reporter, mRNA; actives raise or lower the signal;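 as to AC50: reporter responds to endogenous RAR alpha beta and gamma in HepG2 not RARA alone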
Summary of the method: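 After 24 h of chemical exposure, transiently transfected HepG2 cells were lysed for total RNA; the DR5-regulated reporter transcript was quantified via RT-PCR and capillary electrophoresis, with activity fitted bidirectionally against DMSO.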

[9] = ATG_E_Box_CIS: Attagene CIS-FACTORIAL HepG2 Assay for human Enhancer Box (E-box) (AID 2282936); details: HepG2 E-box cis-reporter transcription, actives raise or lower the signal
Summary of the method: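 Transiently transfected HepG2, endogenous TF-driven reporters, 24 h dosing. Readout: RT-PCR plus capillary electrophoresis of fluorescent reporter fragments. Gain or loss of signal fitted bidirectionally against DMSO baseline.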

[10] = ATG_M_61_CIS: Attagene CIS-FACTORIAL HepG2 Assay for M61 Transcription Factor (Internal Marker) (AID 2282937); details: HepG2 Attagene CIS-FACTORIAL M61 internal marker reporter; actives raise or lower the signal
Summary of the method: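 This endpoint serves as an internal background control within a multiplexed HepG2 cis-reporter panel. Cells are exposed for 24 h; reporter mRNA is amplified, fluorescently labelled and sized by capillary electrophoresis, with DMSO as negative control.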

[11] = ATG_M_19_CIS: Attagene CIS-FACTORIAL HepG2 Assay for M19 Transcription Factor (Internal Marker) (AID 2282939); details: HepG2 Attagene CIS-FACTORIAL M19 internal marker reporter; actives raise or lower the signal
Summary of the method: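 HepG2 cells transiently transfected with cis-regulated multiplexed reporter units, dosed 24 h. Reporter mRNA quantified by RT-PCR and capillary electrophoresis; internal background marker fitted bidirectionally versus DMSO.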

[12] = ATG_EGR_CIS: Attagene CIS-FACTORIAL HepG2 Assay for human Early Growth Response 1 (EGR1) (AID 2282938); details: HepG2 Attagene CIS-FACTORIAL EGR reporter mRNA; actives raise or lower the signal
Summary of the method: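 HepG2, transient MRTU transfection (cis promoters), 24 h compound. RNA → RT (oligo-dT) → PCR → 6-FAM labelling → HpaI cut → CE fluorescence. Bidirectional fit, DMSO baseline.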

[13] = biological target: Transcription factor E2F1 (Homo sapiens) (UniProt Q01094); assay: ATG_E2F_CIS: Attagene CIS-FACTORIAL HepG2 Assay for human E2F Transcription Factor 1 (AID 2282935); details: HepG2 Attagene cis-reporter, E2F reporter RNA transcripts; actives raise or lower the signal
Summary of the method: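 Transient MRTU transfection of HepG2; 24 h compound exposure; RNA → oligo(dT) RT → PCR → FAM label → HpaI cut → CE fluorescence. Gain/loss of signal fit against DMSO.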

[14] = ATG_CMV_CIS: Attagene CIS-FACTORIAL HepG2 Assay for human CMV (Internal Marker) (AID 2282928); details: HepG2 CMV promoter reporter, transcription factor profiling; actives raise or lower the signal;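 also: endpoint acts as a background internal control marker rather than a target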
Summary of the method: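 Fluorescence intensity of RT-PCR-derived reporter fragments, resolved by capillary electrophoresis, gives the signal. HepG2 liver cells bearing transfected cis-element reporters were treated 24 h; activity in either direction was fit relative to DMSO-treated controls.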

Measured: AC50

Chain of Retinoic acid receptor alpha (Homo sapiens) (P10276 whole entry, looked up): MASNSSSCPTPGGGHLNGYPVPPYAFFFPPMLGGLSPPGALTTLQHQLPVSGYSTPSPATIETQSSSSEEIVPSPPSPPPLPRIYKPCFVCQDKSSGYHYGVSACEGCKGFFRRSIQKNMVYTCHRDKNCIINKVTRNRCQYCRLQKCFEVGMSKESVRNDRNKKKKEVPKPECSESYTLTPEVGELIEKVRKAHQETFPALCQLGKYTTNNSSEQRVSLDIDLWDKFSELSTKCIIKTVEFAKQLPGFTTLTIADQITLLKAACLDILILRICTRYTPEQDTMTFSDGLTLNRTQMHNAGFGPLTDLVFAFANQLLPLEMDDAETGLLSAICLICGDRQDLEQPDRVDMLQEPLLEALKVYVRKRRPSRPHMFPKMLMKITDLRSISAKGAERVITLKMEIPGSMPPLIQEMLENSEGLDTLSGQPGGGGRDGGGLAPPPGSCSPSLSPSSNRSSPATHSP
Chain of CCAAT/enhancer-binding protein beta (Homo sapiens) (P17676 whole entry, looked up): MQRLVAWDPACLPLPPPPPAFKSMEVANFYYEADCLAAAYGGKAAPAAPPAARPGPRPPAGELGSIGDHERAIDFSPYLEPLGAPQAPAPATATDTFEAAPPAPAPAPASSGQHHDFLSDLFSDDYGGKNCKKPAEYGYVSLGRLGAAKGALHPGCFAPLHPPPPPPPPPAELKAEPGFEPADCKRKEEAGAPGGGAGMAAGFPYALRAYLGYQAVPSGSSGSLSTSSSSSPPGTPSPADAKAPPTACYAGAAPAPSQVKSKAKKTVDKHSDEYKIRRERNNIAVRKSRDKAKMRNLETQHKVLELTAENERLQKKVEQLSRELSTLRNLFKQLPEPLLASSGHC
Chain of Transcription factor E2F1 (Homo sapiens) (Q01094 whole entry, looked up): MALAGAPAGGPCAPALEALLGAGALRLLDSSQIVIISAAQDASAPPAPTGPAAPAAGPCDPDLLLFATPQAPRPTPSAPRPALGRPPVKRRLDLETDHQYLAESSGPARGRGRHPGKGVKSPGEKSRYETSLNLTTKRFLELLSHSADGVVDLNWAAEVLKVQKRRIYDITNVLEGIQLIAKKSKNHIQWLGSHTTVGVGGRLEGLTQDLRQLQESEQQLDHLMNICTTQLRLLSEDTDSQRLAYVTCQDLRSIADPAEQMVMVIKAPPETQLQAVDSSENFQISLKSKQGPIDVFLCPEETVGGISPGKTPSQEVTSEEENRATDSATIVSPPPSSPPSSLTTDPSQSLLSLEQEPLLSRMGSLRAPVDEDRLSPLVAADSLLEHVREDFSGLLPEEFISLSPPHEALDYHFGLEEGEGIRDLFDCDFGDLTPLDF
Chain of Aryl hydrocarbon receptor (Homo sapiens) (P35869 whole entry, looked up): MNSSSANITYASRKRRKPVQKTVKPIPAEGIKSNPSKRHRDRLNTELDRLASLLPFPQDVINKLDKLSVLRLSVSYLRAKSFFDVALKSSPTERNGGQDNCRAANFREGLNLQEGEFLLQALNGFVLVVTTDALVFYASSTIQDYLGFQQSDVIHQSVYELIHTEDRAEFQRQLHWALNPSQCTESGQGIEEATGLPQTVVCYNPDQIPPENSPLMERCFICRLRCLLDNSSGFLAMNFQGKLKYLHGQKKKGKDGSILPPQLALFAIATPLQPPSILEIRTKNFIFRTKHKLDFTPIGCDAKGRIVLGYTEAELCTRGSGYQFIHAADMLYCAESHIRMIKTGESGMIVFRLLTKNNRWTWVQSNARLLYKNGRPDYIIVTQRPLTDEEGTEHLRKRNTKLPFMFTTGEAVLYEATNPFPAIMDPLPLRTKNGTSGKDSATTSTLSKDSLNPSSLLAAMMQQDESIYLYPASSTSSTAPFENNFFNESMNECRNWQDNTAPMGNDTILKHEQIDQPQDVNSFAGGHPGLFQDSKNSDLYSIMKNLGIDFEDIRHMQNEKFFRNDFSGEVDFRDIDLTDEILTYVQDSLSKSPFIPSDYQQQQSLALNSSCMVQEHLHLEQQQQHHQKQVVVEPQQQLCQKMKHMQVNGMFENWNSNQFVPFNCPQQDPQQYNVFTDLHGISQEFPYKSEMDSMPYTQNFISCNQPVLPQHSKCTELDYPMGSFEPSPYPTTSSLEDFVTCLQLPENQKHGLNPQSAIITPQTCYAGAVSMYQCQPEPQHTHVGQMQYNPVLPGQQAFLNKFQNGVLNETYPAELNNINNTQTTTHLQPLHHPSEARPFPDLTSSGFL

N#CCC#N
active: [8] 63.4 µM
not listed: [12] | [13] | [14]
inactive: all other assays above

CCOC(=O)C(SP(=S)(OC)OC)c1ccccc1 (configuration not stated)
not listed: [9] | [11] | [13] | [14]
inactive: all other assays above

O=C1C=CC(=O)c2ccccc21
active: [4] 0.652 µM
not listed: [5] | [11] | [12] | [14]
inactive: all other assays above

OC(Cc1ccccc1Cl)(Cn1cncn1)C1(Cl)CC1 (configuration not stated)
active: [12] 47.6 µM
not listed: [6] | [7] | [9] | [14]
inactive: all other assays above

CCCCCCCCCCCCBr
active: [3] 48.2 µM
not listed: [14]
inactive: all other assays above

NC(=O)c1ccc(N)nc1
not listed: [9] | [14]
inactive: all other assays above

CCCCCCCCCCCCOS(=O)(=O)O
active: [3] 49.3 µM
inactive: [1] | [2] | [3] | [5] | [6] | [13] | [9] | [10] | [12] | [11]

O=C(CBr)c1ccc(O)cc1
not listed: [5] | [6] | [7]
inactive: all other assays above

[F][Sn]([c]1ccccc1)([c]1ccccc1)[c]1ccccc1
active: [1] 0.321 µM | [2] 2.15 µM | [3] 0.528 µM | [4] 0.329 µM | [6] 1.84 µM | [9] 0.593 µM | [12] 0.336 µM
inactive: [7] | [8] | [13] | [10] | [11]

C=C(C)[C@@H]1CC=C(C=O)CC1
active: [5] 100 µM
not listed: [4] | [11] | [13]
inactive: all other assays above

c1cc[c]([Sb]([c]2ccccc2)[c]2ccccc2)cc1
active: [14] 64.8 µM | [3] 9.64 µM
not listed: [5] | [6] | [7]
inactive: all other assays above

COCCl
not listed: [11] | [14]
inactive: all other assays above

Cc1cccc(C)c1NC(=O)CN1CCCC1=O
not listed: [12] | [14]
inactive: all other assays above

O=C(CCl)Nc1ccccc1
active: [1] 13.2 µM | [3] 76 µM | [6] 44 µM | [13] 147 µM | [12] 44.4 µM
inactive: [2] | [14] | [4] | [8] | [10]

CCOC(=O)c1ccccc1S(=O)(=O)NC(=O)Nc1nc(Cl)cc(OC)n1
not listed: [13] | [14]
inactive: all other assays above

ClCc1ccccc1CCl
active: [1] 9.56 µM | [3] 16.6 µM | [5] 59.7 µM | [9] 33.4 µM | [12] 29.5 µM
not listed: [7] | [13] | [14]
inactive: all other assays above

Clc1ccc(C(Cl)(Cl)Cl)cn1
active: [4] 5.67 µM
not listed: [6] | [14]
inactive: all other assays above

OC[C@@H](O)[C@H]1O[C@@H]2O[C@H](C(Cl)(Cl)Cl)O[C@@H]2[C@H]1O
not listed: [5] | [14]
inactive: all other assays above

BrCC(Br)c1ccccc1 (configuration not stated)
not listed: [14]
inactive: all other assays above

NC(=O)CCl
not listed: [14]
inactive: all other assays above

O=S1(=O)OC(c2cc(Br)c(O)c(Br)c2)(c2cc(Br)c(O)c(Br)c2)c2ccccc21
active: [4] 26 µM
not listed: [14]
inactive: all other assays above

C=CCCl
not listed: [13] | [14]
inactive: all other assays above

CCNc1nc(NCC)nc(SC)n1
not listed: [14]
inactive: all other assays above

Clc1cc(C(Cl)(Cl)Cl)cnc1Cl
active: [3] 8.81 µM | [13] 33.4 µM | [9] 4.54 µM | [12] 8.77 µM
not listed: [5] | [6]
inactive: all other assays above

N#CS
not listed: [8] | [14]
inactive: all other assays above

CC(C)(C)c1ccc(CCOc2ncnc3ccccc23)cc1
not listed: [14]
inactive: all other assays above

CCOC(=O)CC(=O)CCl
active: [1] 176 µM | [2] 183 µM | [3] 61.6 µM | [5] 75.2 µM | [6] 44 µM | [12] 32.2 µM
not listed: [9] | [14]
inactive: all other assays above

c1ccc2c(c1)Oc1ccccc1O2
active: [4] 0.667 µM
not listed: [5] | [6]
inactive: all other assays above

CNC(=O)O/N=C/C(C)(C)S(C)(=O)=O
not listed: [5] | [7]
inactive: all other assays above

CCC[N+](CCC)(CCC)CCC
not listed: [6] | [7] | [14]
inactive: all other assays above

Brc1ccc(Br)cc1
not listed: [6] | [12] | [14]
inactive: all other assays above

CC1(C)[C@H](/C=C2\CCSC2=O)[C@@H]1C(=O)OCc1coc(Cc2ccccc2)c1
active: [3] 17.9 µM | [12] 19 µM
not listed: [5] | [6]
inactive: all other assays above

CCC(C)(C#N)N=NC(C)(C#N)CC (configuration not stated)
not listed: [14]
inactive: all other assays above

CC1(C)COP(Oc2ccccc2)OC1
not listed: [12] | [14]
inactive: all other assays above

CCC[CH2][Sn]([Cl])([Cl])[CH2]CCC
active: [1] 0.947 µM | [2] 0.33 µM | [3] 0.807 µM | [7] 0.316 µM | [12] 1.24 µM
not listed: [13] | [14]
inactive: all other assays above

C=C(C)C(=O)OCCCCOC(=O)C(=C)C
not listed: [14]
inactive: all other assays above

Cc1cc(-c2cc(C)c(N)c(C)c2)cc(C)c1N
active: [14] 37.8 µM | [4] 0.776 µM
not listed: [5] | [6] | [7]
inactive: all other assays above

CCOc1cc(C=O)ccc1O
inactive: [2] | [3] | [7] | [8] | [9] | [10] | [12] | [11]

O=C(Cc1ccccc1)OCCc1ccccc1
not listed: [5] | [13] | [14]
inactive: all other assays above

C1CCC(C2CCCCC2)CC1
active: [14] 86.2 µM
not listed: [1]
inactive: all other assays above
